In all, about 360,000 compounds went through this assay and about 2,000 (0.56%) were called active. Only a selection was taken, and actives are over-represented in it overall. Unmarked numbers belong to inactive results.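 How the source made its calls: active means activation above the average of all compounds screened plus 3 SD, cutoff fixed separately per campaign (cut at about 7.5% in these data); inactive means the rest.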

This assay can be described thus: GAA850 frataxin promoter reporter upregulation – cell-based, luciferase luminescence, HEK293 lucGAA850, primary screen (AID 540364).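 Further: 0% = DMSO wells and 100% = 10 µM SAHA wells.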 The settings on record: HEK293 lucGAA850 FXN promoter luciferase reporter, 24 h; at 6 µM; hits give high values; percent of 10 µM SAHA response.
`COc1cc2c(cc1OC)C(C(=O)Nc1cc(C)c(OC)c(C)c1)CC(=O)N2` (configuration not stated): the activation was 1.49%. On to `CC1(C(=O)NCc2cccc3ccccc23)CCN1Cc1ccc(-c2ccccc2)o1` (configuration not stated), for which the activation was 10% (active). Turning to `COc1ccc(C(C#N)Nc2ccc(C)cc2)cc1` (configuration not stated), the activation was -0.7%. In the case of `CC12C(=O)N(c3ccccc3)C(=O)C1C(c1ccccc1)N1CCCN12` (configuration not stated), the activation was -0.94%. As to `COc1cccc(CNc2nc(NCc3cccs3)nc3ccsc23)c1`, the activation is -1.3%.

Consider `CCSC1(SCC)N=C(N)C2(C#N)C(c3ccccc3)NC(C)=CC12C#N` (configuration not stated), for which the activation was -1.4%. `CNC(=O)c1cccc2nc3ccccc3nc12`: the activation is 3.97%. In the case of `COc1ccc(NC(=O)CC2C(=O)OCC3CCCCN32)cc1Cl` (configuration not stated), the activation is 3.58%.

As for `O=c1c2c(-c3ccccc3)ccnc2[nH]n1-c1ccccc1`, the activation was 2.17%.

In the case of `COc1ccc(OCc2cc(C(=O)NCC3(C)COC3)no2)c(Cl)c1`, the activation was 4.24%. `Cc1cc(C(=O)N2CCN(c3ccccn3)CC2)c(C)o1`: the activation was 1.36%.

In the case of `Cc1ccc(C2NC(=S)NC3=C2N2CCC3CC2)cc1` (configuration not stated), the activation was 1.46%. With `CCCn1nnc2sc3c(c2c1=O)CCC(C)C3` (configuration not stated), the activation was 4.15%. In the case of `O=C(Cc1ccc(-n2c(=O)c3sccc3n(Cc3ccc(F)cc3)c2=O)cc1)NCc1ccco1`, the activation is -1.57%. In the case of `O=C1[C@H]2[C@@H](c3ccc(C(F)(F)F)cc3)N[C@]3(CCCN(Cc4ccc(Br)cc4)C3=O)[C@H]2C(=O)N1Cc1ccccc1`, the activation is -7.76%. Consider `O=C(Cc1ccccc1)Nc1ccc(C(=O)Nc2ccccc2C(=O)O)cc1`, for which the activation was -0.24%. For `COc1ccc(CCNCC(O)Cn2ccc3ccccc32)cc1OC` (configuration not stated), the activation is 0.29%. Then `CC1(C)CC(=O)CC2(C1)NCC(c1ccccc1Cl)c1c2[nH]c2ccccc12` (configuration not stated), with -7.14%; and `Cc1c(NC(=O)CSc2cccc3cccnc23)c(=O)n(-c2ccccc2)n1C`, with 2.68%; and `O=C(NCCCn1ccnc1)c1cc(-c2ccccc2)on1`, with 20.8% (active).

Regarding `Cc1cc(C)c2c(-n3cccc3)c(C(=O)NNS(=O)(=O)c3ccc(F)cc3)sc2n1`, the activation was -0.88%.

Consider `CCC1CO/C(=C(\C(=C(Cl)Cl)N2CCOCC2)[N+](=O)[O-])N1` (configuration not stated), for which the activation was 1.9%.

Turning to `COC(=O)C1CCN(CC(N)=O)CC1`, the activation was -1.4%. Consider `Cc1ccc(-c2c3c(=O)n(C)c(=O)n(C)c3cn2-c2ccccc2O)cc1`, for which the activation is -0.62%. Then `N#Cc1c(N)nc2c3c(sc(=N)c2c1N)NC(=O)CC3c1ccccc1Cl` (configuration not stated), with 9.37% (active); and `Cc1cccc(C(=O)Nc2nnc(S(=O)(=O)N3CCCCCC3)s2)c1`, with -0.31%. For `Cn1c(CCN2CCCCCC2)nc2cc(NC(=O)Nc3ccccc3)ccc21`, the activation was 10.5% (active). As for `OC(c1ccccc1)c1nc(/C=C/c2ccc(C(F)(F)F)cc2)cs1` (configuration not stated), the figure is 1%; as for `Cc1cc(=O)oc(C)c1C(=O)NCCN(C)Cc1ccccc1`, 1.1%; as for `O=C(COc1ccc(Cl)cc1Cl)NCCCNC(=O)c1cnccn1`, 7.84% (active). For `Cc1ccccc1-n1c(C)cc(/C=N/NC(=O)c2ccc(CN3CCOCC3)cc2)c1C`, the activation was 0.54%.

In the case of `CC(C)(C)NC(=O)C(c1ccco1)N(Cc1ccc2c(c1)OCO2)C(=O)Cn1nnc2ccccc21` (configuration not stated), the activation was -3.64%.

As to `Cc1cc(=O)oc(C)c1C(=O)NCc1ccc(F)cc1`, the activation was 14% (active). Then `Cc1ccc(OCCCCc2c(C)n[nH]c2C)cc1`, with 0.87%; and `O=C(CSc1nc2[nH]c(=O)[nH]c(=O)c2s1)Nc1cccc(F)c1`, with -0.65%. Turning to `N#CCSc1nc2c(c(=O)n1Cc1ccccc1)C1(CCCC1)Cc1ccccc1-2`, the activation is -0.71%. For `CC[C@]12c3[nH]c4ccc(Cl)cc4c3CCN1C(=O)[C@@H](CC(=O)NCCCOC)C[C@@H]2C(=O)N1CCN(C(=O)C2CC2)CC1`, the activation was -1.48%.

For the compound `O=C(COC(=O)COc1cccc(F)c1)NCC1CCCCC1`, the activation is 2.16%. On to `CC(C)CC(=O)N/C(N)=N/c1nc2ccccc2s1`, for which the activation was 4.47%. As for `O=C(Nc1ccc(Cl)cn1)c1ccccc1-c1ccccc1`, the activation was 0.22%.

On to `CCOc1ccccc1NS(=O)(=O)c1cc2c3c(c1)C(C)C(=O)N3CCC2` (configuration not stated), for which the activation is 3.36%. As for `Cc1ccc(-c2ccc(CN3C(C(C)C)C(=O)N(Cc4cn(CCC5OCCO5)nn4)CCS3(=O)=O)cc2)cc1` (configuration not stated), the figure is -0.96%; as for `Cc1cc(C)nc(S/C=C/C(=O)c2ccccc2)n1`, 14.6% (active). As for `O=C(NCc1cccnc1)Nc1cccc(NC(=O)NCc2cccnc2)c1F`, the figure is 0.81%; as for `COc1ccc(-c2nnc(NC(=O)CS(=O)(=O)c3ccc(Cl)cc3)o2)c(OC)c1`, 2.95%. `CC1(Cc2cccc(C#N)c2)C(=O)Nc2ccc(-c3cccc(C(F)(F)F)c3)cc21` (configuration not stated): the activation is 11.2% (active). As for `Cc1cccc([C@@H]2[C@@H]3C(=O)N(Cc4ccccc4)C(=O)[C@@H]3[C@]3(C)C(=O)N(c4ccc(Br)cc4)C(=O)N23)c1`, the figure is 4.94%. As to `Cc1nc(-c2ccc(F)cc2)c(CC(=O)N2CCN(S(=O)(=O)c3ccc(F)cc3)CC2)s1`, the activation was 1.58%. Regarding `CCc1c(N=O)c(-c2ccccc2)n(O)[n+]1[O-]`, the activation is 3.14%.

With `O=C1C=C(c2ccnc3cc(Cl)ccc23)C[C@@H](c2ccc3c(c2)OCO3)C1`, the activation was -1.07%. With `COc1ccc(OC)c(NC(=O)c2cnn(-c3ccccc3Cl)c2NC(=O)c2ccco2)c1`, the activation was 2.28%. Then `Cc1ccc(C)c(OCCC(=O)OCC(=O)NC(=O)NCc2ccccc2)c1`, with 1.32%; and `CC[C@]1(C(=O)OC)[C@H]2C(=O)N(Cc3ccccc3)C(=O)[C@H]2[C@H]2CN=C(SCc3ccccc3)N21`, with 15.5% (active). As for `O=C(NC1CCCC1)c1cc(-c2ccccc2)on1`, the activation was 8.61% (active).

As for `CC(C)N1C(=S)SC(C)(C)C1n1oc(=O)n(-c2ccc(Cl)c(Cl)c2)c1=O` (configuration not stated), the activation is -0.29%. On to `O=C(CN(c1cc(C(F)(F)F)ccc1Cl)S(=O)(=O)c1ccccc1)NCc1cccnc1`, for which the activation is 8.32% (active). As for `CSc1ccc(-c2c(C#N)c(N)nc3c2c(C)nn3-c2ccccc2)cc1`, the figure is 0.67%; as for `CN1CCc2nc(SC(C(=O)O)c3ccccc3)c(C#N)c(-c3cccs3)c2C1` (configuration not stated), 1.01%. On to `Cc1ccc(-c2c3c(=O)n(C)c(=O)n(C)c3cn2-n2cnnc2)cc1`, for which the activation is 10.3% (active). Then `CSCCC(NC(=O)COc1ccccc1)C(=O)OCC(=O)c1cc2ccccc2o1` (configuration not stated), with -0.05%.

With `O=C(N/N=C/c1ccco1)c1ccc(NC(=O)C2CC2)cc1`, the activation is 1.23%. In the case of `OC(c1ccc(Cl)c(F)c1)c1ncc(-c2ccccc2Cl)[nH]1` (configuration not stated), the activation is 0.22%.

The values are drawn from PubChem BioAssay AID540364 (The Scripps Research Institute Molecular Screening Center, 2011).
